Measured values from PubChem BioAssay AID1069 (NMMLSC, 2008).
Calls of active or inactive are those of the source.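 Rule for the calls: active = high combined rank on largest and smallest cell-count-weighted shift across three tests, rank score above 45, floors 50 and 25 (some results past the limit were not filed as active); inactive = the rest.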

Assay: activators of LNCaP cell differentiation, retest, confirmation, side scatter shift, flow cytometry (AID 1069);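 note: LNCaP human prostate cancer cells in low-serum medium with charcoal-stripped FBS; percent of cells with raised granularity gated so DMSO controls show 10%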
Settings: 4 d, stronger effect = higher value

Compound | side scatter shift (at 100 µM) | side scatter shift (side scatter shift, at 10 µM)
Cc1ccc(Cn2c(C)c3cnn(CC(=O)N4CCC5(CC4)OCCO5)c(=O)c3c2C)cc1 | 9.1% (inactive) | 3.35%
Clc1ccc(COC(Cn2ccnc2)c2ccc(Cl)cc2Cl)cc1 (stereo not given) | 18.2% (inactive) | 2.85%
CCn1c(=O)cc(OCC(=O)N2CCC3(CC2)OCCO3)c2ccccc21 | 6.7% (inactive) | 1.7%
Cc1nc2ccccc2c(=O)n1-c1ccc(F)cc1 | 8.9% (inactive) | 3.5%
Cc1cc(OCC(=O)O)c2c3c(c(=O)oc2c1)CCCC3 | 5.1% (inactive) | 5.9%
CCn1c(=O)cc(OCC(=O)N2CCN(Cc3ccc4c(c3)OCO4)CC2)c2ccccc21 | 0% (inactive) | 3.6%
Cc1ccc2c(c1)[C@@H]1CN(C)CC[C@@H]1N2C(=O)Nc1cccc(C(F)(F)F)c1 | 23.1% (inactive) | 10.6%
CCOc1ccc(C2SCC(=O)Nc3c2c(=O)[nH]n3C2CCCCCC2)cc1 (stereo not given) | 22.2% (inactive) | 10.5%
C[C@H]1CCC/C=C/C2C[C@H](O)CC2[C@H](O)/C=C/C(=O)O1 (stereo not given in full) | 8.7% (inactive) | 9.7%
O=C(COc1ccc2ccccc2c1)N1CCN(C2CCN(Cc3ccccc3)CC2)CC1 | 54.3% (inactive) | 5.8%
